In PubChem BioAssay (NCI) one finds growth data, which are given here for eight compounds.

Some test systems named below: HCT-15 colon; HT29 colon; SNB-75 CNS; SNB-19 CNS; U251 CNS; PC-3 prostate; SK-MEL-5 melanoma; UACC-62 melanoma; LOX IMVI melanoma; SK-MEL-28 melanoma; SK-MEL-2 melanoma; EKVX NSCLC; SN12C renal; UO-31 renal; TK-10 renal; ACHN renal; CAKI-1 renal; A498 renal; CCRF-CEM leukemia; MOLT-4 leukemia.
What all share (assay): NCI-60 one-dose screen, 48 h (100 = growth as untreated, 0 = no growth, -100 = all killed)
Conditions in all cases: 10 µM unless noted

This is part of a sample that, as a whole, favours compounds with a hit. Of some 83,000 tested, about 20% had one in any assay.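 Interpretation: 100, growth as untreated; towards 0, rising growth inhibition; 0, no net growth; 0 to -100, cell death. Compounds scoring below 10 were considered active.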 A number with no mark means an inactive call. Calls of active or inactive are those of the source.

Take `COc1ccc(/C=N/NC(=O)CN2CCN(c3cc4c(cc3F)c(=O)c(C(=O)O)cn4C3CC3)CC2)cc1O`: the growth is 109% with HCT-15 colon; 96.1% in the assay on HT29 colon; 106% in the assay with SNB-75 CNS; 94.4% in the assay with SNB-19 CNS; 95.3% in the assay with U251 CNS; 93% in the assay with PC-3 prostate. The growth in the assay with SK-MEL-5 melanoma is 89.8%; in the assay on UACC-62 melanoma, 97.6%; in the assay with LOX IMVI melanoma, 97.9%; in the assay on SK-MEL-28 melanoma, 109%; with SK-MEL-2 melanoma, 94.1%; with EKVX NSCLC, 112%. The growth in the assay on SN12C renal was 99.1%; in the assay with UO-31 renal it was 94.6%; with TK-10 renal, 89.6%; in the assay with ACHN renal it was 106%; in the assay with CAKI-1 renal, 111%; with A498 renal, 104%. In addition, the growth in the assay with CCRF-CEM leukemia was 92.7%; in the assay with MOLT-4 leukemia it was 82.7%.
Regarding `OCc1cc(CN2CCCCC2)c(O)c2ncccc12`, the growth in the assay on HCT-15 colon is 20%; with HT29 colon, 41.6%; with SNB-75 CNS, 81.1%; with SNB-19 CNS, 57.3%; in the assay with U251 CNS it was 40.5%; with PC-3 prostate it was 46.9%. Besides, the growth in the assay with SK-MEL-5 melanoma was 74.2%; with UACC-62 melanoma, 55.3%; in the assay with LOX IMVI melanoma, 37.3%; with SK-MEL-28 melanoma, 60.7%; in the assay with SK-MEL-2 melanoma, 81.3%; in the assay with EKVX NSCLC it was 65.5%. The growth in the assay with SN12C renal was 59.9%; with UO-31 renal, 17.7%; in the assay with TK-10 renal, 31%; in the assay with ACHN renal it was 20.7%; with CAKI-1 renal it was 13%; with A498 renal it was 91.8%. In addition, the growth in the assay on CCRF-CEM leukemia is 29.5%; in the assay on MOLT-4 leukemia it was 36%.
In the case of `COc1ccc(Cl)cc1Nc1nc(C(F)(F)F)ccc1C(=O)N/N=C/c1ccc(N(C)C)cc1`, the growth was 87.3% in the assay on HCT-15 colon; 107% in the assay on HT29 colon; 88.8% with SNB-75 CNS; 86% in the assay with SNB-19 CNS; 92.6% with U251 CNS; 97.3% in the assay with PC-3 prostate. Further, the growth in the assay on SK-MEL-5 melanoma is 95.6%; with UACC-62 melanoma, 102%; in the assay with LOX IMVI melanoma, 95.2%; in the assay on SK-MEL-28 melanoma, 88.2%; in the assay with SK-MEL-2 melanoma, 82.5%; in the assay on EKVX NSCLC, 121%. Moreover, the growth is 98.2% with SN12C renal; 98.3% in the assay on UO-31 renal; 95.9% with TK-10 renal; 96.6% in the assay on ACHN renal; 116% with CAKI-1 renal; 109% in the assay with A498 renal. Besides, the growth was -17.6% (active) in the assay on CCRF-CEM leukemia and 90.4% in the assay on MOLT-4 leukemia.
As to `O=C(N=Nc1c(O)[nH]c2ccccc12)Nc1ccc(Br)cc1`, the growth with HCT-15 colon was 77%; in the assay on HT29 colon, 97.6%; in the assay on SNB-75 CNS it was 105%; in the assay with SNB-19 CNS it was 96.5%; with U251 CNS it was 101%; in the assay on PC-3 prostate it was 91.9%. For the same compound, the growth with SK-MEL-5 melanoma is 81.9%; with UACC-62 melanoma, 79.3%; in the assay with LOX IMVI melanoma it was 78%; in the assay on SK-MEL-28 melanoma, 89.3%; in the assay on SK-MEL-2 melanoma, 93.5%; in the assay with EKVX NSCLC, 86.6%. Also, the growth with SN12C renal was 99.3%; with UO-31 renal, 66.8%; in the assay with TK-10 renal it was 90%; in the assay with ACHN renal, 83.7%; in the assay on CAKI-1 renal it was 76.3%; in the assay with A498 renal, 72%. For the same compound, the growth in the assay with CCRF-CEM leukemia is -43.8% (active); in the assay on MOLT-4 leukemia it was 90.2%.
As for `COc1nc(=O)n(C2C=CC(=O)O2)cc1F` (stereo not given), the growth in the assay on HCT-15 colon is 58.5%; in the assay with HT29 colon it was 55.8%; in the assay with SNB-75 CNS, 90.2%; in the assay with SNB-19 CNS, 97.8%; with U251 CNS it was 103%; in the assay with PC-3 prostate, 110%. In addition, the growth in the assay with SK-MEL-5 melanoma was 94.9%; in the assay with UACC-62 melanoma, 59.7%; with LOX IMVI melanoma, 64.9%; with SK-MEL-28 melanoma it was 96%; in the assay with SK-MEL-2 melanoma, 106%; in the assay on EKVX NSCLC, 78.4%. In addition, the growth was 94.8% with SN12C renal; 56.3% in the assay with UO-31 renal; 61.3% in the assay with TK-10 renal; 31.7% in the assay with ACHN renal; 40.1% in the assay with CAKI-1 renal; 97.9% in the assay with A498 renal. For the same compound, the growth in the assay on CCRF-CEM leukemia was 48.7%; with MOLT-4 leukemia, 33.5%.
In the case of `Nc1n[nH]c2cccc(C#Cc3cccc(C(=O)Nc4ccc(CN5CCOCC5)c(C(F)(F)F)c4)c3)c12`, the growth with HCT-15 colon was 22.5%; with HT29 colon, 17.4%; in the assay on SNB-75 CNS, 52.9%; in the assay on SNB-19 CNS, 75.2%; in the assay with U251 CNS, 40.3%; in the assay with PC-3 prostate, 29.5%. Also, the growth with SK-MEL-5 melanoma was 17.5%; in the assay on UACC-62 melanoma, 5.89% (active); in the assay with LOX IMVI melanoma, 6.76% (active); in the assay with SK-MEL-28 melanoma it was 14.5%; in the assay with SK-MEL-2 melanoma it was 23.3%; in the assay with EKVX NSCLC it was 63.4%. Further, the growth in the assay with SN12C renal was 54.8%; in the assay with UO-31 renal, 22.3%; in the assay on TK-10 renal, 76.2%; in the assay on ACHN renal, 24.8%; with CAKI-1 renal it was 73.4%; in the assay on A498 renal, 67.5%. Further, the growth is 20.7% in the assay on CCRF-CEM leukemia and 16.9% in the assay on MOLT-4 leukemia.
Consider `COc1ccc(Nc2ncnc3ccc(-c4cncc(NS(C)(=O)=O)c4)cc23)cc1Cl`, for which the growth in the assay on HCT-15 colon was 63.3%; with HT29 colon, 23.1%; in the assay on SNB-75 CNS it was 26.7%; with SNB-19 CNS, 42.2%; in the assay with U251 CNS, 12%; in the assay with PC-3 prostate, 30%. For the same compound, the growth in the assay on SK-MEL-5 melanoma is -60.5% (active); with UACC-62 melanoma, 31.8%; with LOX IMVI melanoma it was 15.7%; in the assay on SK-MEL-28 melanoma it was 42.4%; with SK-MEL-2 melanoma, -4.48% (active); in the assay with EKVX NSCLC, 67.3%. The growth in the assay on SN12C renal was 38%; with UO-31 renal it was 50.1%; with TK-10 renal it was 18.2%; with ACHN renal, 80.4%; in the assay with CAKI-1 renal, 79.8%; with A498 renal, 7.85% (active). The growth in the assay with CCRF-CEM leukemia is 6.14% (active); in the assay with MOLT-4 leukemia it was -27.6% (active).
On to `COc1ccc(C/C(C)=C(\c2ccc(O)cc2)c2ccc(OCCCN(C)C)cc2)cc1`, for which the growth was 89.7% in the assay on HCT-15 colon; 77.6% with HT29 colon; 84.1% with SNB-75 CNS; 100% with SNB-19 CNS; 80.5% in the assay on U251 CNS; 83.4% in the assay with PC-3 prostate. Further, the growth with SK-MEL-5 melanoma was 98.4%; in the assay on UACC-62 melanoma it was 108%; with LOX IMVI melanoma, 88.9%; with SK-MEL-28 melanoma, 112%; in the assay with SK-MEL-2 melanoma, 88.4%; in the assay with EKVX NSCLC, 98.2%. For the same compound, the growth is 93.3% in the assay on SN12C renal; 77.7% in the assay on UO-31 renal; 86.9% in the assay on TK-10 renal; 109% with ACHN renal; 107% with CAKI-1 renal; 101% in the assay on A498 renal. Moreover, the growth was 73.9% with CCRF-CEM leukemia and 68.8% with MOLT-4 leukemia.
